HT1080 IDH1KD tx: kills HT-1080 cells with IDH1 knockdown. HT-1080 IDH1 knockdown viability, ATP luminescence, 48 h. Potency, µM (series often up to 46.1 µM), for inactives: at the top dose activity, negative = toxicity, hits mostly cytotoxic. hit rate 2% among 360,000. AID 686971;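 also: 0% = DMSO wells and -100% = cell-free medium wells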
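Using the IDH1-knockdown HT-1080 line run in the same batch and compound series as the NT line, viability after 48 h at 37 °C was determined by CellTiter-Glo luminescence and expressed as % activity.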
KB-V1 MDR tox: kills drug-selected multidrug resistant KB-V1 cells. KB-V1 MDR cells viability, CellTiter-Glo, 72 h. Potency, µM (titrated, usually from 46.1 µM), usual class: cytotoxic. hit rate 3.4% among 400,000. AID 1347076; also: nearly all actives have a fitted effect of over 60% in size
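Cytotoxicity via CellTiter-Glo luminescence after 72 h compound exposure at 37 degrees C. Cells: drug-selected KB-V1 line, DMEM phenol-red free plus 10% FBS. Compounds tested at multiple concentrations; normalized data fitted to concentration-effect curves.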
TDP1 cell CPT: DT40-hTDP1 cell growth loss with CPT. chicken DT40 Tdp1-/-;hTDP1 cells + 20 nM CPT, ATP luminescence, 48 h. Potency, µM (top dose mostly 46.2 µM), for inactives: at the highest dose activity change, negative = growth inhibition, most hits filed as inhibitors. hit rate 12% among 420,000; also: nearly all actives have a fitted effect of over 55% in size
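Chicken DT40 Tdp1-/- cells complemented with human TDP1, 400 cells/well, exposed to compounds plus 20 nM camptothecin for at least 48 h at 37 C; viability read as ATP content by CellTiter-Glo luminescence.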
HT1080NT lethal: kills 2HG-producing HT-1080-NT fibrosarcoma cells; Potency, µM (series often up to 46.1 µM), without a hit: at the top dose activity, negative = less viability, usual class: cytotoxic; hit rate 1.6% among 360,000; HT-1080-NT fibrosarcoma viability, CellTiter-Glo ATP luminescence, 48 h;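 also: NT is the 2HG producing partner of a matched IDH1 knockdown line; 0% = DMSO-treated cells and -100% = media-only wells without cells; nearly all actives have a fitted effect of over 55% in size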
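Fibrosarcoma NT cells, 750 per well in 5% FBS RPMI, were exposed to compound for 48 hours. Viability: CellTiter-Glo luminescence.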
KB-3-1 tox: kills parental KB-3-1 adenocarcinoma cells | KB-3-1 viability, CellTiter-Glo ATP luminescence, 72 h | Potency, µM (doses to about 46.1 µM), hits mostly cytotoxic | hit rate 1.4% among 400,000 | AID 1347075; also: nearly all actives have a fitted effect of over 60% in size
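Parental KB-3-1 viability, qHTS format: 72 h compound exposure, 37 °C; CellTiter-Glo; media-only wells and DMSO plates as controls; concentration-effect fits on corrected data.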
DT40 TDP1 no CPT: qHTS for Inhibitors of human tyrosyl-DNA phosphodiesterase 1 (TDP1): qHTS in cells in absence of CPT; Potency, µM (doses to about 46.2 µM), for the others: at the highest dose activity change, negative = growth inhibition, most hits filed as inhibitors; hit rate 15% among 420,000; DT40 Tdp1-/- hTDP1 cells, no CPT, ATP luminescence, 48 h; AID 686978, 2013; also: nearly all actives have a fitted effect of over 55% in size
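Camptothecin absent (DMSO only). Human TDP1-complemented DT40 knockout cells, 400 cells/well, 37 °C for minimum 48 hr; ATP measured via CellTiter-Glo, 30 min dark incubation, luminescence.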
An asterisk follows results filed as active; i = inactive; u = inconclusive; x = no result given; [ ] = remark or other dose. In the library only some 19% were active in any assay of this set; here they are far more common. Calls follow the shape of the dose curve; as a rule, active = well fitted curve in the direction sought with a large enough effect; inconclusive = small, poorly fitted or top-dose-only effect, or another doubt; inactive = no such curve, though single readings can be large; an effect the other way counts as inactive or inconclusive. Unless noted, % is scaled to controls: 0 for no effect and ±100 for the full control effect; potency is read from the fitted curve at half-maximal effect.

SMILES	HT1080 IDH1KD tx	KB-V1 MDR tox	TDP1 cell CPT	HT1080NT lethal	KB-3-1 tox	DT40 TDP1 no CPT
COc1ccc(-c2onc(C)c2C)cc1S(=O)(=O)NCCc1ccco1	u	i	u	u	u	-28%
Cc1noc(C)c1COC(=O)Cc1ccc(Cl)c(Cl)c1	18%	i	-12%	20%	i	-9%
COc1cccc(NC(=O)Cn2c(=O)n(-c3cccc(OC)c3)c(=O)c3c4c(sc32)CCCC4)c1	x	i	13µM*	x	i	18µM*
CCN1CCN(c2ccc(S(=O)(=O)N3CCCCC3)cc2NC(=O)COc2ccc(Cl)c(C)c2)CC1	-14%	i	16µM*	-4%	i	13µM*
Cc1cc(=O)n2[nH]c(C)c(-c3ccc(Cl)cc3)c2n1	-26%	u	23µM*	u	i	u
COc1ccc(CCc2c[nH]c(=O)c3cncnc23)cc1OC	-2%	x	-19%	1%	x	u
Cc1cccc(OCCSc2nc3ccccc3n2CC(=O)N2CCOCC2)c1C	x	i	-22%	x	i	u
O=C(C[n+]1cccc(Br)c1)c1ccc(Br)cc1	x	i	-9%	x	i	-4%
Cc1ccc(/C=C/c2onc(C)c2S(=O)(=O)N2CCC(C(=O)N3CC(C)Oc4ccccc43)CC2)cc1 (stereo unspecified)	x	x	18µM*	x	x	12µM*
CN(C)c1nc(N(C)C)c2cnn(C)c2n1	-6%	i	5%	-1%	i	-9%
CCOC(=O)C(CC)(CC)/C(C)=N/NC(=O)CC#N	9%	i	-3%	8%	i	-12%
Cc1ccc(C(NC(=O)C2CCN(Cc3ccc(Cl)c(Cl)c3)CC2)c2ccccn2)cc1 (stereo unspecified)	u	u	u	u	u	1.3µM*
O=C(CNS(=O)(=O)c1ccc(F)cc1)Nc1ccc(C(F)(F)F)cc1	-26%	i	18µM*	1%[9.24 µM]	i	18µM*
O=C(CSc1oc(-c2ccc(F)cc2)nc1S(=O)(=O)c1ccc(Cl)cc1)c1ccccc1	x	i	16µM*	x	i	15µM*
Cc1nc2ncnn2c(C)c1CCC(=O)NCCc1ccccc1	7%	i	u	-1%	i	-27%
N#CC1=C(N)OC2=C(CC/C2=C\c2ccccc2)C1c1ccccc1 (stereo unspecified)	-21%	u	13µM*	-21%	u	10µM*
CN1CCC(N(C)S(=O)(=O)c2ccc(NC(=O)COc3ccc(Br)cc3Cl)cc2)CC1	18µM*	u	26µM*	16µM*	u	16µM*
CC(C)NC(=O)c1ccccc1NC(=O)C1COc2ccccc2O1 (stereo unspecified)	-3%	u	u	-2%	i	21µM*
COc1cc(CN2CCOc3ccc(CN4CCC(O)(c5cccnc5)CC4)cc3C2)ccc1F	x	x	7%[9.04 µM]	x	x	u
CCn1nc(C)c(NC(=O)CC23CC4CC(CC(C4)C2)C3)c1C	-14%	u	u	-3%	i	21µM*
COc1cccc(CNS(=O)(=O)c2cc(-c3cc(C)no3)ccc2C(C)C)c1	u	u	21µM*	-16%	i	u
COc1cc(-c2nnc(SCC(=O)N(Cc3ccccc3)C(C)(C)C)o2)cc(OC)c1OC	-5%	u	13µM*	-25%	i	15µM*
CC1CCCCN1S(=O)(=O)c1ccc2c(c1)CCN2C(=O)C1CC1 (stereo unspecified)	-13%	i	-18%	-1%	i	-8%
Cc1ccc(S(=O)(=O)N(CC(=O)Nc2ccc(C(C)C)cc2)Cc2ccccc2)cc1	x	u	u	x	i	u
O=C(NCc1ccccc1)c1ccc2c(c1)N(Cc1cccc(Cl)c1)C(=O)c1ccccc1S2(=O)=O	x	x	u	x	x	4%
CCN(CCCNC(=O)Cn1ncc2c3ccccc3n(C)c2c1=O)c1cccc(C)c1	x	i	u	x	i	u
